According to PubChem BioAssay (Tox21):
Results filed as inconclusive are left out. Where a call stands in place of a potency, no number is given. A number with no mark means an inactive call. Activity calls are given as the source filed them. Calls follow the shape of the dose curve; as a rule, active = well fitted cell-killing curve with a large enough effect in the repeat runs; inconclusive = weak or mixed curves, or effect the other way; inactive = flat fitted curve, though single readings scatter.

Assay: qHTS RealTime-Glo MT Cell Viability Assay in HEK293 cells - 0 hour (AID 1224880); also: top concentration of the series differs between compounds; nearly all actives have a fitted effect of over 45% in size
Conditions: RealTime-Glo luminescence; series mostly up to 76.8 µM
Description: U.S. Tox21 Program National Center for Advancing Translational Sciences [NCATS] NIH Chemical Genomics Center [NCGC] U.S. Environmental Protection Agency [EPA] National Institutes of Environmental Health Sciences [NIEHS] National Toxicology Program [NTP] U.S. Food and Drug Administration [FDA] Tox21 Assay Overview: Measure of cell viability is critical in the cell-base assay. Analysis of cell viability is necessary for the characterization of cell responses to cytotoxic drugs and environmental stress. A RealTime-Glo MT Cell Viability Assay to monitor cell viability in real time of continues cell culture during 40 hours of compound treatment was used to screen Tox21 10K library compounds in Hek293 cells. The RealTime-Glo MT Cell Viability Assay is a nonlytic, homogeneous, bioluminescent method to measure cell viability in real time using a simple, plate-based method. The assay involves adding NanoLuc luciferase and a cell-permeant prosubstrate to cells in culture. Viable cells reduce the proprietary prosubstrate to generate a substrate for NanoLuc luciferase. This substrate diffuses from cells into the surrounding culture medium, where it is rapidly used by the NanoLuc Enzyme to produce a luminescent signal. The signal correlates with the number of viable cells, making the assay well suited for cytotoxicity studies.
Tox21 Assay Protocol Summary: The mixture of Hek293 cell suspension and reagents were dispensed at 600cells/6 ul/well in 1536-well tissue culture treated black solid bottom plates using a Multidrop dispenser. After the assay plates were incubated at a 37 C/5% CO2 incubator for 5 hours, 23 nL of compounds dissolved in DMSO, positive and negative controls was transferred to the assay plate by a pintool work station. The plates were incubated at 37 C for 40 hours. The luminescence intensity were measured at 0h, 8h, 16h, 24h, 32h and 40h time points using ViewLux plate reader during compound treatment.

Question: For `Nc1ccc(Cl)cc1C(=O)c1ccccc1`, which Potency is on record?
Answer: inactive

Question: For `O=S(=O)(c1ccc(Cl)cc1)c1ccc(Cl)cc1`, which Potency is on record?
Answer: inactive

Question: With `Oc1ccccc1Br` as the compound, how does the Potency read?
Answer: inactive

Question: With `CCOc1cc(C(C)(C)C)ccc1C1COC(c2c(F)cccc2F)=N1` (stereo not given) as the compound, how does the Potency read?
Answer: inactive

Question: With `ClC(Cl)=C(c1ccc(Cl)cc1)c1ccc(Cl)cc1` as the compound, how does the Potency read?
Answer: inactive

Question: Which Potency does the source give for `N#CCCC(Br)(C#N)CBr` (stereo not given) here?
Answer: inactive

Question: For `N#C/C=C/c1ccccc1`, which Potency is on record?
Answer: inactive

Question: Which Potency does the source give for `ClC1=C(Cl)C2(Cl)C3C(Cl)C(Cl)CC3C1(Cl)C2(Cl)Cl` (stereo not given) here?
Answer: inactive

Question: With `CC(C)CCCCCCCOP(=O)(Oc1ccccc1)Oc1ccccc1` as the compound, how does the Potency read?
Answer: inactive

Question: Which Potency does the source give for `CCCN(CCC)CCc1c[nH]c2ccccc12` here?
Answer: inactive

Question: For `C[C@H]1O[C@@H](O[C@H]2[C@@H](O)C[C@H](O[C@H]3[C@@H](O)C[C@H](O[C@H]4CC[C@@]5(C)[C@H](CC[C@@H]6[C@@H]5CC[C@]5(C)[C@@H](C7=CC(=O)OC7)CC[C@]65O)C4)O[C@@H]3C)O[C@@H]2C)C[C@H](O)[C@@H]1O`, which Potency is on record?
Answer: inactive

Question: Which Potency does the source give for `ClC1=C(Cl)[C@]2(Cl)[C@@H]3[C@@H](Cl)[C@@H](Cl)C[C@@H]3[C@@]1(Cl)C2(Cl)Cl` here?
Answer: inactive

Question: For `Nc1ccccc1C(=O)Oc1ccc2ccccc2c1`, which Potency is on record?
Answer: inactive

Question: For `CCOCCOC(C)=O`, which Potency is on record?
Answer: inactive

Question: For `O=C/C(Cl)=C(/Cl)C(=O)O`, which Potency is on record?
Answer: inactive

Question: For `CN(C)C1CSSSC1`, which Potency is on record?
Answer: inactive

Question: For `Cc1cc(C)c(C2=C(OC(=O)CC(C)(C)C)C3(CCCC3)OC2=O)c(C)c1`, which Potency is on record?
Answer: inactive

Question: Which Potency does the source give for `Cn1cc(C2=C(c3cn(C4CCN(Cc5ccccn5)CC4)c4ccccc34)C(=O)NC2=O)c2ccccc21` here?
Answer: inactive

Question: For `COC(=O)N(C(=O)N1COC2(C(=O)OC)Cc3cc(Cl)ccc3C2=N1)c1ccc(OC(F)(F)F)cc1` (stereo not given), which Potency is on record?
Answer: inactive

Question: For `O=C(NC(=O)c1c(F)cccc1F)Nc1cc(Cl)c(OC(F)(F)C(F)F)c(Cl)c1`, which Potency is on record?
Answer: inactive

Question: For `Clc1ccc(-c2ccc(Cl)c(Cl)c2Cl)c(Cl)c1Cl`, which Potency is on record?
Answer: inactive

Question: Which Potency does the source give for `c1ccc(OCC2CO2)cc1` (stereo not given) here?
Answer: inactive

Question: For `CC(C)C(=O)Cl`, which Potency is on record?
Answer: inactive

Question: For `O=[N+]([O-])c1ccc2ccc3cccc4ccc1c2c34`, which Potency is on record?
Answer: inactive

Question: For `C=CC(=O)OCC(COC(=O)C=C)(COC(=O)C=C)COC(=O)C=C`, which Potency is on record?
Answer: inactive

Question: For `ClC1=C(Cl)[C@]2(Cl)[C@@H]3[C@@H](Cl)[C@H](Cl)C[C@@H]3[C@@]1(Cl)C2(Cl)Cl`, which Potency is on record?
Answer: inactive

Question: With `CCOC(=O)C1(c2ccccc2)CCN(CCC(C#N)(c2ccccc2)c2ccccc2)CC1` as the compound, how does the Potency read?
Answer: inactive

Question: With `Nc1ccc(Cc2ccc(N)c(Cl)c2)cc1Cl` as the compound, how does the Potency read?
Answer: inactive

Question: Which Potency does the source give for `CC(C)OS(C)(=O)=O` here?
Answer: inactive

Question: For `COc1cc(C=O)cc2c1[C@H](COC(N)=O)[C@]1(OC(C)=O)ON2C[C@H]2[C@@H]1N2C(C)=O`, which Potency is on record?
Answer: inactive

Question: Which Potency does the source give for `COC12CC[C@@]3(C[C@@H]1C(C)(O)C(C)(C)C)[C@H]1Cc4ccc(O)c5c4[C@@]3(CCN1CC1CC1)[C@H]2O5` (stereo not given in full) here?
Answer: inactive

Question: For `BrCC(Br)c1ccccc1` (stereo not given), which Potency is on record?
Answer: inactive

Question: For `S=C(SSC(=S)N1CCCCC1)N1CCCCC1`, which Potency is on record?
Answer: inactive

Question: Which Potency does the source give for `ClC1=C(Cl)[C@]2(Cl)[C@@H]3[C@@H]4C[C@@H]([C@H]5O[C@@H]45)[C@@H]3[C@@]1(Cl)C2(Cl)Cl` here?
Answer: inactive

Question: With `CN(C)C(=S)[S-].CN(C)C(=S)[S-].[Cu+2]` as the compound, how does the activity change, negative = cytotoxicity read?
Answer: -3.44% [at 15.8 µM]

Question: Which Potency does the source give for `Nc1c(Oc2ccccc2)cc(O)c2c1C(=O)c1ccccc1C2=O` here?
Answer: inactive

Question: For `CC(C)(C)c1ccc(CSc2cnn(C(C)(C)C)c(=O)c2Cl)cc1`, which Potency is on record?
Answer: inactive

Question: Which Potency does the source give for `N#CCc1ccc(Cl)cc1` here?
Answer: inactive

Question: With `CCCSP(=O)(OCC)SCCC` as the compound, how does the Potency read?
Answer: inactive

Question: With `FC(F)(F)c1cccc(C2=CCN(CCc3ccc4ccccc4c3)CC2)c1` as the compound, how does the Potency read?
Answer: inactive
